Drawing on PubChem BioAssay (Tox21), this text covers Potency for 30 molecules.

A short description of assay [1]: qHTS assay to identify small molecule antagonists of the thyroid receptor (TR) signaling pathway (AID 743065). Also: nearly all actives have a fitted effect of over 55% in size. Also: potency is read from the fitted curve at half-maximal effect. In short, it runs like this: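 GH3.TRE-Luc rat pituitary cells (two TREs driving luciferase) were dosed with compound, then stimulated with 1 nM T3 (final) for 23.5 h at 37 C. ONE-Glo luminescence was the read-out, with CellTiter-Fluor fluorescence as the cytotoxicity counter-screen.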
(Quantitative high-throughput screening tests each substance at several concentrations.)

For assay [2], the system named is thyroid hormone receptor (rat, GH3 cells). Put plainly: qHTS assay to identify small molecule agonists of the thyroid receptor (TR) signaling pathway (AID 743066; calls by dose curve; also: potency is read from the fitted curve at half-maximal effect).
Assay [3] deals with Estrogen receptor (Homo sapiens) (UniProt P03372). Kind of assay: qHTS assay to identify small molecule antagonists of the estrogen receptor alpha (ER-alpha) signaling pathway (AID 743069; active = well fitted curve in the direction sought with a large enough effect in the signal ratio in the repeat runs, not every such curve was filed as active; inconclusive = weak or mixed curves, or effect the other way; inactive = no such curve, though single readings can be large or run the other way; the % refers to the signal ratio; also: potency is read from the fitted curve at half-maximal effect). The procedure, abridged:
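Reporter cells (ER-alpha-bla, HEK293 background) are conditioned overnight in stripped-serum medium (2% charcoal-stripped FBS). Compound and 17beta-estradiol exposure runs 18 hr at 37C, 5% CO2.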

Assay [4] can be described thus: qHTS assay to identify small molecule antagonists of the estrogen receptor alpha (ER-alpha) signaling pathway - cell viability counter screen (AID 743074; calls by dose curve;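 also: HEK293 cells carrying ER-alpha-UAS-bla reporter stimulated with 17beta-estradiol; nearly all actives have a fitted effect of over 45% in size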; also: potency is read from the fitted curve at half-maximal effect).
In assay [5] the target is Estrogen receptor (Homo sapiens) (UniProt P03372). Kind of assay: qHTS assay to identify small molecule agonists of the estrogen receptor alpha (ER-alpha) signaling pathway (AID 743075; calls by dose curve;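 also: HEK293 GripTite cells with ER-alpha and UAS-driven beta-lactamase reporter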; also: potency is read from the fitted curve at half-maximal effect).
Chain of Estrogen receptor (Homo sapiens) (P03372 whole entry, looked up): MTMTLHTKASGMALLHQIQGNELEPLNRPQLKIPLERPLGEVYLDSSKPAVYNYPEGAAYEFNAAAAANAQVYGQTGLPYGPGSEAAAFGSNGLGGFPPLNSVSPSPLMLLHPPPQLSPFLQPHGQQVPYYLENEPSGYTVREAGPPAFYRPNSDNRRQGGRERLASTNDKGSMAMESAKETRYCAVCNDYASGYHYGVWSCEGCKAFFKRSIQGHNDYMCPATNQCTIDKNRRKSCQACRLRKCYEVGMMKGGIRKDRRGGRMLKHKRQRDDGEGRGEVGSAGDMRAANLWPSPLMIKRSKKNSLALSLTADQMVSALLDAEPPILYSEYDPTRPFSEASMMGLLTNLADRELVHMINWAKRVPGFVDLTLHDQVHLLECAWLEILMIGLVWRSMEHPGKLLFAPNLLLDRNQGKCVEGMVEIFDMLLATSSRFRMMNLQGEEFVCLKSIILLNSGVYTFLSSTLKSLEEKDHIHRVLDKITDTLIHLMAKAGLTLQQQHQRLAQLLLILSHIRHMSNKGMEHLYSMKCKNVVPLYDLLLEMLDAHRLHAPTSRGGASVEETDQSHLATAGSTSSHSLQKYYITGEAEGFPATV
Assay [6] has the same target. Put plainly: qHTS assay to identify small molecule agonists of the estrogen receptor alpha (ER-alpha) signaling pathway using the BG1 cell line (AID 743079). Also: nearly all actives have a fitted effect of over 20% in size. Also: potency is read from the fitted curve at half-maximal effect. The following applies: BG1Luc4E2 cells, ERE-luciferase agonist, 22 h; activation: at 70.3 µM (top of the series).
Assay [7] is described as follows: qHTS assay to identify small molecule antagonists of the estrogen receptor alpha (ER-alpha) signaling pathway using the BG1 cell line (AID 743080; calls by dose curve;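 also: BG1 cells stimulated with 17beta-estradiol alongside compound; nearly all actives have a fitted effect of over 25% in size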; also: potency is read from the fitted curve at half-maximal effect). The procedure, abridged: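 BG1-Luc-4E2 cells (endogenous full-length ER-alpha, 4xERE luciferase) hormone-starved 5 days in charcoal-stripped FBS, plated 4,000/well for 24 h, then compound plus 17beta-estradiol for 21.5 h at 37 C; ONE-Glo luminescence read.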

A short description of assay [8]: qHTS assay to identify small molecule antagonists of the estrogen receptor alpha (ER-alpha) signaling pathway using the BG1 cell line - cell viability counter screen (AID 743081).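 Also: compound given together with 17beta-estradiol as the ER stimulus; nearly all actives have a fitted effect of over 45% in size.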
Assay [9] addresses Aromatase (Homo sapiens) (UniProt P11511). Put plainly: qHTS assay to identify aromatase inhibitors (AID 743083). Also: nearly all actives have a fitted effect of over 55% in size. Also: potency is read from the fitted curve at half-maximal effect.
Assay [10] in a line: qHTS assay to identify small molecule antagonists of the thyroid receptor (TR) signaling pathway - cell viability counter screen (AID 743064). Also: nearly all actives have a fitted effect of over 50% in size. The procedure, abridged: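 Counter screen for cytotoxicity: compound plus T3 (1 nM final) on GH3.TRE-Luc cells, 23.5 h at 37 °C, then fluorescence viability readout with CellTiter-Fluor.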

SMILES strings stand for the structures. Where “and” joins values, the source holds several entries; their conditions need not be identical. Equal values may be shown once. Calls of active or inactive are those of the source. Unless noted, calls follow the shape of the dose curve; as a rule, active = well fitted curve in the direction sought with a large enough effect in the repeat runs; inconclusive = weak or mixed curves; inactive = no such curve, though single readings can be large; an effect the other way counts as inactive or inconclusive.

Chain of Aromatase (Homo sapiens) (P11511 whole entry, looked up): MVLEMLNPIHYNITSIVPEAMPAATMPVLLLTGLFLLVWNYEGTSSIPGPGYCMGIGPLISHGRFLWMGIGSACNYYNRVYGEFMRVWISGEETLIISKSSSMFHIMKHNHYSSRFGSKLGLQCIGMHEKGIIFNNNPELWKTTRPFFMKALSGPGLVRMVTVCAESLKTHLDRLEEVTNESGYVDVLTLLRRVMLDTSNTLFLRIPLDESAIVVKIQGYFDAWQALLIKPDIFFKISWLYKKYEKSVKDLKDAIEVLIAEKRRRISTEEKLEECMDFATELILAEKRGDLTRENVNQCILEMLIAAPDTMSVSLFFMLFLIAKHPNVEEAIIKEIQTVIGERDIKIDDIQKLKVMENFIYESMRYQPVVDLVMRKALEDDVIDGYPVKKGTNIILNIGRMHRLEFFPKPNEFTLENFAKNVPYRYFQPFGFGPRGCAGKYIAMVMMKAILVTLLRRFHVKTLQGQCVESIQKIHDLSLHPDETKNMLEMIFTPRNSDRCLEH

Turning to `CCN(CC)CCN1C(=O)CN=C(c2ccccc2F)c2cc(Cl)ccc21`, in assay [1], the Potency was 23.7 µM (active). Also, the Potency entry in assay [2], in assay [3], in [4], in assay [5], in assay [6] and in assay [7] was “inactive” each time. The Potency entry in [8] and in [9] was “inactive” each time.

Consider `O=NN(CCO)CCO`, for which the Potency entry in assay [1], in assay [2], in assay [3], in assay [4], in assay [5] and in assay [6] was “inactive” each time. The Potency entry in assay [7], in assay [8] and in assay [9] was “inactive” throughout.

As for `ClC1(Cl)C2(Cl)C3(Cl)C4(Cl)C(Cl)(Cl)C5(Cl)C3(Cl)C1(Cl)C5(Cl)C24Cl` (stereo unspecified), the Potency result in [1], in [2], in [3], in assay [4], in assay [5] and in assay [6] was “inactive” each time. The Potency result in assay [7], in assay [8] and in [9] was “inactive” each time.

Take `Clc1ccc(C2(Cn3cncn3)OCCO2)c(Cl)c1`: the Potency result in [10], in [3], in [4], in assay [5], in assay [6] and in [7] was “inactive” throughout. For the same molecule, the Potency entry in assay [8] and in assay [9] was “inactive” each time.

Regarding `C#CCC1=C(C)C(OC(=O)C2C(C=C(C)C)C2(C)C)CC1=O` (stereo unspecified), the Potency in assay [1] was 60.7 µM (active). Moreover, the Potency result in [4] and in [8] was “inactive” each time.

`COP(=S)(NC(C)C)Oc1ccc(C)cc1[N+](=O)[O-]` (stereo unspecified): the Potency entry in [1], in [2], in assay [4] and in assay [8] was “inactive” throughout. Also, the Potency was 5.49 µM [inconclusive] (active) in [5], 1.93 µM (active) in assay [6] and 38.6 µM (active) in assay [7].

Consider `NC1CCC(CC2CCC(N)CC2)CC1` (stereo unspecified), for which the Potency entry in [1], in assay [2], in assay [4], in assay [5], in assay [6] and in assay [7] was “inactive” in each case. Also, the Potency result in assay [9] is “inactive”.

Consider `Nc1c(Cl)c(Cl)c(Cl)c(Cl)c1Cl`, for which the Potency result in [1], in [2], in assay [4], in assay [8] and in [9] was “inactive” in each case.

Regarding `CCN1CCC2(CC1)COc1cc3c(cc12)N(C(=O)c1ccc(-c2ccc(-c4nnc(C)o4)cc2C)cc1)CC3`, the results for the Potency in [1], in assay [4] and in [9] were 2.52 µM (active), 50.7 µM (active) and 28.3 µM (active), respectively. The Potency entry in [5] is “inactive”.

Consider `CNC(=O)/C=C(\C)OP(=O)(OC)OC`, for which the Potency result in [2], in [3], in [4], in [5], in [6] and in assay [7] was “inactive” in each case. For the same molecule, the Potency result in assay [8] and in assay [9] was “inactive” throughout.

As to `CSSC`, the Potency entry in assay [1], in assay [2], in assay [4] and in [8] was “inactive” throughout.

For the molecule `CNC(=O)O/N=C(\C)C(C)S(C)(=O)=O` (stereo unspecified), the Potency entry in assay [1], in [2], in assay [4], in assay [8] and in [9] was “inactive” in each case.

With `CCCCCCCc1ccc(O)cc1`, the Potency entry in assay [2], in assay [3], in [4], in assay [5], in [7] and in assay [8] was “inactive” throughout. Moreover, the Potency in assay [6] is 24.3 µM (active).

For `COCCC#N`, the Potency entry in assay [1], in assay [2], in [4], in [8] and in assay [9] was “inactive” each time.

In the case of `COC(=O)c1cc(Oc2ccc(Cl)cc2Cl)ccc1[N+](=O)[O-]`, the Potency in [1] is 61.1 µM (active). Also, the Potency result in [2], in assay [4] and in assay [8] was “inactive” throughout.

For `FC(F)C(F)(F)OCC(Cn1cncn1)c1ccc(Cl)cc1Cl` (stereo unspecified), the values for the Potency in assay [1] and in assay [9] were 60.8 µM (active) and 7.65 µM (active), respectively. Besides, the Potency entry in assay [8] was “inactive”.

Take `CCCCC(CC)COC(=O)OOC(C)(C)C` (stereo unspecified): the Potency entry in [1], in assay [2], in assay [4], in assay [8] and in assay [9] was “inactive” in each case.

Consider `CCCCCCC[CH2][Sn]([Cl])([Cl])[CH2]CCCCCCC`, for which the figures for the Potency in [1] and in [4] were 54.4 µM (active) and 24.5 µM (active), respectively. In addition, the Potency result in assay [2] and in [8] was “inactive” throughout.

Consider `CSC1=N[C@@](C)(c2ccccc2)C(=O)N1Nc1ccccc1`, for which, in assay [1], the Potency was 6.86 µM (active). Besides, the Potency entry in assay [2] and in assay [4] was “inactive” each time.

Take `CC(Cc1ccc(OCC(=O)O)cc1)NCC(O)c1csc(C(F)(F)F)n1` (stereo unspecified): the Potency in assay [2] was 77 µM (active). The Potency entry in [3], in assay [4], in [5], in assay [6], in assay [7] and in [8] was “inactive” throughout. Further, the Potency result in assay [9] is “inactive”.

Consider `O.O.O.O=C([O-])[C@H]([O-])[C@@H]([O-])C(=O)[O-].O=C([O-])[C@H]([O-])[C@@H]([O-])C(=O)[O-].[K+].[K+].[Sb+3].[Sb+3]`, for which the Potency entry in [2], in assay [4] and in assay [5] was “inactive” in each case. For the same molecule, the Potency in assay [3] is 17.5 µM [inhibitor] (active).

Take `[O]=[Cr](=[O])([OH])[O][Cr](=[O])(=[O])[OH]`: the Potency result in assay [2], in assay [3], in [4], in [5], in assay [6] and in assay [7] was “inactive” in each case. The Potency entry in assay [8] is “inactive”. For the same molecule, the Potency in [9] was 13.3 µM (active) and 2.46 µM (active) and 2.43 µM (active).

Consider `[Cl-].[Cl-].[Cl-].[Yb+3]`, for which the Potency result in assay [1], in assay [2], in assay [4], in assay [8] and in assay [9] was “inactive” each time.

In the case of `COP(=O)(OC)O/C(=C\Cl)c1cc(Cl)c(Cl)cc1Cl`, the Potency in assay [1] is 27.3 µM (active); in [3] it was 24.5 µM [inconclusive] (active); in assay [7], 68.6 µM (active); in [9] it was 30.6 µM (active). In addition, the Potency entry in assay [2] and in assay [8] was “inactive” throughout.

Consider `Cc1cc(C2CC2)nc(Nc2ccccc2)n1`, for which the Potency is 54.5 µM (active) in assay [1] and 9.69 µM (active) in [6]. Moreover, the Potency result in assay [2], in [4], in assay [5] and in assay [9] was “inactive” in each case.

Turning to `CO/N=C(/C1=NOCCO1)c1ccccc1Oc1ncnc(Oc2ccccc2Cl)c1F`, the Potency is 0.863 µM (active) in assay [1], 54.9 µM [inconclusive] (active) in assay [3], 8.63 µM (active) in [7] and 54.4 µM (active) in assay [9].

`c1csc(-c2ccc(-c3cccs3)s2)c1`: the Potency result in assay [1], in assay [8] and in [9] was “inactive” in each case. The Potency in [2] was 61.1 µM (active); in [6], 27.3 µM (active).

For the molecule `CN=C=O`, the Potency entry in [1], in [2], in assay [4], in [8] and in [9] was “inactive” in each case.

For the molecule `CCC(OC(C)=O)C(CC(C)NC)(c1ccccc1)c1ccccc1` (stereo unspecified), the Potency in [1] is 19.5 µM (active). In addition, the Potency result in assay [5] was “inactive”.

In the case of `O=C(N[C@H]1N=C(c2ccccc2F)c2cccc3c2N(CC3)C1=O)c1cc2ccccc2[nH]1`, in [1], the Potency was 5.96 µM (active). Further, the Potency entry in assay [2], in assay [8] and in assay [9] was “inactive” each time.
